From the supplement of paper PMC13380429 come the findings set out here.

This experiment relates to Vero E6 infected with SARS-CoV-2. Briefly: morphology score (similarity to uninfected cells); higher = more like uninfected cells. As to conditions: 24 h.
Take `COCCOc1ccc2c(c1)ncn2-c1ccc2cccc(N3CCC(N)CC3)c2n1` (0.833333 µM): the morphology score was -0.0191.
The compound `CO[C@@]1(NC(=O)C(C(=O)O)c2ccc(O)cc2)C(=O)N2C(C(=O)O)=C(CSc3nnnn3C)CO[C@@H]21` (stereo not given in full) [moxalactam] (10 µM) had a morphology score of -0.0497.
Turning to `CCC(C)SSc1ncc[nH]1` (stereo not given) (10 µM), the morphology score was -0.172.
Compound `Oc1c(Cl)cc(Cl)c(Cl)c1Cc1c(O)c(Cl)cc(Cl)c1Cl` [hexachlorophene] (10 µM) yielded a morphology score of 0.167.
`Cc1c(NC(=O)c2cccnc2)c(=O)n(-c2ccccc2)n1C` [nifenazone] (10 µM) gave a morphology score of 0.0329.
Compound `CCC(=O)O[C@@H]1CC(=O)O[C@H](C)C/C=C/C=C/[C@H](O)[C@H](C)C[C@H](CC=O)[C@H](O[C@@H]2O[C@H](C)[C@@H](O[C@H]3C[C@@](C)(O)[C@@H](OC(=O)CC)[C@H](C)O3)[C@H](N(C)C)[C@H]2O)[C@H]1OC` [midecamycin] (10 µM) yielded a morphology score of 0.2.
Compound `CCCC(C(=O)OCCN(CC)CC)(c1ccccc1)c1ccccc1` [proadifen] (10 µM) returned a morphology score of 0.323.
As to `CCOc1cc([C@@H](CS(C)(=O)=O)N2C(=O)c3cccc(NC(C)=O)c3C2=O)ccc1OC` [apremilast] (10 µM), the morphology score is 0.345.
Consider `CN1CCC[C@@H](CC2c3ccccc3Sc3ccccc32)C1` (racemic) [metixene] (0.833333 µM), for which the morphology score was 0.383.
As for `CCCCCCCCN=c1ccn(CCCCCCCCCCn2ccc(=NCCCCCCCC)cc2)cc1` [octenidine] (0.833333 µM), the morphology score was -0.0145.
Under `CN1CCN(CCc2ccc(Cl)c(Cl)c2)CC1` (10 µM) stands 0.156; under `C[C@H](NC(=O)Cc1cc(F)cc(F)c1)C(=O)N[C@@H]1C(=O)N(C)c2ccccc2-c2ccccc21` (10 µM), 0.18.
Under `Clc1ccccc1CN1CCc2sccc2C1` [ticlopidine] (10 µM) stands 0.199.
Under `CCOC(=O)C1=C[C@@H](OC(CC)CC)[C@H](NC(C)=O)[C@@H](N)C1` [oseltamivir-phosphate] (10 µM) stands 0.239; under `Cc1cc2c(cc1C(F)(F)F)N(C(=O)Nc1ccc(Oc3cccnc3C)nc1)CC2` (10 µM), 0.281; under `CCCC[C@H](NC(=O)[C@@H]1[C@@H]2[C@H](CN1C(=O)[C@@H](NC(=O)NC1(CS(=O)(=O)C(C)(C)C)CCCCC1)C(C)(C)C)C2(C)C)C(=O)C(=O)NC1CC1` [narlaprevir] (10 µM), 0.157.
`CCCCCCCCCCCC(=O)O` [lauric-acid] (10 µM) had a morphology score of 0.185.
In the case of `CC(C)OC(=O)N1CCC(Oc2ncnc3c2cnn3-c2ccc(S(C)(=O)=O)cc2F)CC1` (10 µM), the morphology score worked out at 0.0759.
For the compound `C#C[C@]1(OC(=O)CCCCCC)CC[C@H]2[C@@H]3CCC4=CC(=O)CC[C@@H]4[C@H]3CC[C@@]21C` [norethisterone-enanthate] (10 µM), the morphology score came to 0.146.
As to `Clc1ccc(C(c2ccccc2Cl)C(Cl)Cl)cc1` (stereo not given) [mitotane] (10 µM), the morphology score is -0.173.
Turning to `N#CCNC(=O)c1ccc(-c2ccnc(Nc3ccc(N4CCOCC4)cc3)n2)cc1` (0.833333 µM), the morphology score stood at 0.412.
Take `COc1ccc(OC)c([C@@H](O)CNC(=O)CN)c1` [midodrine] (10 µM): the morphology score was -0.0583.
As for `Clc1ccc(Nc2nnc(Cc3ccncc3)c3ccccc23)cc1` [vatalanib] (10 µM), the morphology score was determined as 0.199.
`COc1ccc2cc(-c3cc(-c4cc(Cl)cc(Cl)c4)nn3[C@@H](C)c3ccc(C(=O)NCCC(=O)O)cc3)ccc2c1` (10 µM): the morphology score was 0.164.
`O=C(NO)c1cnc(N2CCN(S(=O)(=O)c3ccc4ccccc4c3)CC2)nc1` (10 µM) came in with a morphology score of -0.145.
The figure for `OCc1ccc(CO)o1` [2,5-furandimethanol] (10 µM) is 0.0908.
In turn, `Cc1csc(NC(=O)CSc2ccc(-c3ccccc3)nn2)n1` (10 µM) returned a morphology score of 0.49.
For `CC(C)(C)NCC(O)COc1cccc2c1CCC(=O)N2` (stereo not given) [carteolol] (10 µM), the morphology score was found to be 0.111.
The figure for `CNC(=O)c1ccccc1Nc1nc(Nc2ccc(N3CCOCC3)cc2OC)ncc1Cl` (10 µM) is -0.217; for `N#C/C(=C\c1ccc(O)c(O)c1)C(=O)NCCCCc1ccccc1` (0.833333 µM) it is 0.167; for `CCCCc1nc(C)c(CC(=S)N(C)C)c(=O)n1Cc1ccc(-c2ccccc2-c2nnn[nH]2)cc1` [fimasartan] (10 µM) it is 0.0951.
For the compound `c1ccc2sc(SNC3CCCCC3)nc2c1` [N-cyclohexyl-2-benzothiazolesulfenamide] (10 µM), the morphology score was -0.00896.
On to `Nc1ncnc2[nH]nc(Nc3ccc(F)cc3)c12` (0.833333 µM), for which the morphology score was -0.00281.
For `COc1cc2c(=O)c(-c3ccc(O)cc3)coc2cc1O` [glycitein] (10 µM), the morphology score was 0.00478.
`CCCCCCCCCCCCCCCCCCCCCCCCC(=O)O` [pentacosanoic-acid] (10 µM) came in with a morphology score of 0.211.
With `Fc1ccc(C(c2ccccc2)(c2ccccc2F)n2ccnc2)cc1` (stereo not given) [flutrimazole] (10 µM), the morphology score came to 0.166.
In turn, `c1ccc(-c2n[nH]c3c2oc2ccccc23)cc1` (10 µM) yielded a morphology score of 0.0627.
The figure for `O=C(O)/C=C(/CC(=O)O)C(=O)O` [cis-aconitic-acid] (10 µM) is -0.118; for `O=C(NC1CCN(CCCCC2(C(=O)NCC(F)(F)F)c3ccccc3-c3ccccc32)CC1)c1ccccc1-c1ccc(C(F)(F)F)cc1` [lomitapide] (0.833333 µM) it is 0.223.
`Cc1cc(C)n(-c2cccc([C@H](CC(=O)O)CN3CC[C@@H](CCc4ccc5c(n4)NCCC5)C3)c2)n1` [integrin-antagonist-1] (10 µM): the morphology score was -0.102.
